Records with an inconclusive call do not appear. A number with no mark means an inactive call. Calls come from the whole dose curve; as a rule, active = well fitted cell-killing curve with a large enough effect; inconclusive = small, poorly fitted or top-dose-only effect; inactive = flat fitted curve, though single readings scatter.
assay: qHTS assay to identify small molecule inhibitors of chordoma cells - UCH-2 (AID 1259356); conditions: UCH-2 chordoma viability, CellTiter-Glo ATP luminescence, 48 h; series mostly up to 46.1 µM; activity change, negative = inhibition: at the top concentration
Source text: NIH Chemical Genomics Center [NCGC]
Chordoma is a rare and slow growing tumor that can occur anywhere along the spine, from the base of the skull to the tailbone. Current treatment options for chordoma is surgery and radiation therapy for those who are not candidates for surgery. But chordomas tend to return in the same location or surrounding areas of the original tumor after surgery and/or radiation. Chemotherapy can slow down the progression of the tumor. As chordoma is slow growing, the general cytotoxic agents that kill fast growing cells are ineffective, and some patients have been reported to respond to molecularly targeted drugs.
NCATS Pharmaceutical Collection (NPC) containing approximately 3000 clinically approved and investigational drugs were used to screen at 15 concentrations in a chordoma cell lines, UCH-2, to identify small molecule compounds that can inhibit chordoma cell growth.
NCGC Assay Protocol Summary:
Human chordoma cell line UCH-2 was dispensed at 800 per well in 4uL of culture medium into white solid bottom 1536-well plates (Corning Life Sciences, Corning, NY) using a Multidrop Combi (Thermo Scientific, Waltham, MA) dispenser. The assay plates were incubated at 37 C and 5% CO2 for an overnight, and then 23nL of compounds dissolved in DMSO and positive control were transferred using a Pintool station (Wako, San Diego, CA). Compound treatment was followed by the addition of 1uL of the combination compounds (1uM Auranofin, 500nM each of Camptothecin, Doxorubicin, Rubitecan, and Topotecan) and assay medium to each well of the assay plates using Flying Reagent Dispenser (FRD, Aurora Discovery, San Diego, CA). The assay plates were incubated at 37 C and 5% CO2 for 48hr. Then 5uL of CellTiter-Glo reagent (Promega Corporation, Madison, WI) was added to each well of the assay plates using FRD. After 30min incubation at room temperature, the luminescence signal was quantified using a ViewLux plate reader (PerkinElmer, Shelton, CT).
% is set by controls: 0 for no effect and ±100 for the full control effect.

First: CS(=O)(=O)c1ccc(C2=C(c3ccccc3)C(=O)OC2)cc1
Second: CC(C)CN(C[C@@H](O)[C@H](Cc1ccccc1)NC(=O)O[C@H]1CO[C@H]2OCC[C@H]21)S(=O)(=O)c1ccc(N)cc1
The “activity change, negative = inhibition” value of the first is lower: 4.71% for the first, 7.79% for the second.

Compared with `CN1CC(=O)N2C(Cc3c([nH]c4ccccc34)[C@H]2c2ccc3c(c2)OCO3)C1=O` (stereo partly specified), `CN1CCN2c3ncccc3Cc3ccccc3C2C1` (stereo unspecified) is higher in “activity change, negative = inhibition” value: -0.865% for the first, 2.79% for the second.

Compared with `COc1cc2c(cc1OC)CC(=O)N(CCCN(C)C[C@H]1Cc3cc(OC)c(OC)cc31)CC2`, `COc1c(C)c2c(c(O)c1CC=C(C)CCC(=O)OCCN1CCOCC1)C(=O)OC2` is lower in “activity change, negative = inhibition” value: 9.43% for the first, -1.04% for the second.

First: N#Cc1c(N(CC(=O)O)CC(=O)O)sc(C(=O)O)c1CC(=O)O
Second: O=C(O)c1nc(=O)[nH]c(=O)[nH]1
The “activity change, negative = inhibition” value of the first is higher: 17.7% for the first, 2.31% for the second.

Going from `Fc1ccc(C(c2ccc(F)cc2)N2CCN(CC=Cc3ccccc3)CC2)cc1` to `COc1ccc(-c2nc3ccc(C4=NNC(=O)CC4C)cc3[nH]2)cc1` (stereo unspecified), the “activity change, negative = inhibition” value falls from -0.72% to -14.6%.

Going from `CC[C@H](C)C(=O)O[C@H]1C[C@H](O)C=C2C=C[C@H](C)[C@H](CC[C@@H](O)C[C@@H](O)CC(=O)O)[C@H]21` to `COc1ccnc(CS(=O)c2nc3ccc(OC(F)F)cc3[nH]2)c1OC` (stereo unspecified), the “activity change, negative = inhibition” value falls from 13% to 5.53%.

With `N#CC(c1ccc(Cl)cc1)c1c(Cl)cc(-n2ncc(=O)[nH]c2=O)cc1Cl` (stereo unspecified) the “activity change, negative = inhibition” value was 7.74%.

First: NS(=O)(=O)c1cc(Cl)c(Cl)c(S(N)(=O)=O)c1
Second: Clc1ccc(COC(Cn2ccnc2)c2ccc(Cl)cc2Cl)c(Cl)c1 (stereo unspecified)
The “activity change, negative = inhibition” value of the first is lower: 3.92% [at 20.6 µM] for the first, 7.14% [at 20.6 µM] for the second.

For `NCC1CCC(C(=O)O)CC1` (stereo unspecified), the “activity change, negative = inhibition” value was 3.29% [at 20.6 µM].
